# Screening results from PubChem BioAssay.
# TbREL1 primary: TbREL1 RNA ligase inhibitors, primary screen, biochemical, FRET fluorescence; TbREL1 RNA ligation; inhibition, % at 9.66 µM; hit rate 0.49% among 89,000; AID 1117264, 2014;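 active means inhibition above the mean inhibition across all screened compounds plus 3 SD, cut at about 11% in these data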;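 further: 0% = plate median of test wells and 100% = NSC42067 control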
# Target sequence (P86926 whole entry, looked up): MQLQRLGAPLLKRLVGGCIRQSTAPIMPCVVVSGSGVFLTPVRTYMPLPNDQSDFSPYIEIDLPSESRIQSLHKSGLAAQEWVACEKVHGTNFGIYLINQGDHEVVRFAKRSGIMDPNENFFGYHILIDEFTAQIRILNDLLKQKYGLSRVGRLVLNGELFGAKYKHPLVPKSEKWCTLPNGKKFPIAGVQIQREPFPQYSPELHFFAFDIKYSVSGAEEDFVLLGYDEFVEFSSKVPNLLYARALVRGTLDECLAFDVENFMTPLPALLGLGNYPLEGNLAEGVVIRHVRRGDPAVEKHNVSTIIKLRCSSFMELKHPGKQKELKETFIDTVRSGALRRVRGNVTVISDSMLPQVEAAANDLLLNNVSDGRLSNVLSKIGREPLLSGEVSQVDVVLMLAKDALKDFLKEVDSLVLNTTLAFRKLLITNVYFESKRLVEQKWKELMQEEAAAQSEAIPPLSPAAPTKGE
# TbREL1 conf: TbREL1 RNA ligase inhibitors, confirmation, biochemical, FRET fluorescence, triplicate. hit rate 37% among 390. shares compounds with TbREL1 primary. TbREL1 RNA ligation. inhibition, % at 9.66 µM;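 active means mean inhibition across replicates above a set limit taken from the earlier primary screen, cut at about 11% in these data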;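 further: 0% = REL1 with substrate and DMSO and 100% = REL1 plus control inhibitor NSC42067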
# Starred values were filed as active, the others as inactive. Many of the other results were omitted from the sample, so hits are more common in it than they were.
SMILES,TbREL1 primary,others
Cc1ccc(-n2c(Cc3cccs3)nnc2SCc2ccc([N+](=O)[O-])cc2)cc1,-1,
COC(=O)C1=C(C)N(Cc2ccccc2C(F)(F)F)C(=NCc2ccc3c(c2)OCO3)NC1c1ccc(C(F)(F)F)cc1 (configuration not stated),14*,TbREL1 conf=21*
Nc1ccc2nc(-c3cccnc3)[nH]c2c1,0,
CC(=O)N1CCN(C(=O)c2ccc(CNC(=O)c3cccc(Br)c3)cc2)CC1,1,
O=c1cc2oc3cc(O)c(O)cc3c(-c3ccccc3[N+](=O)[O-])c-2cc1O,21*,TbREL1 conf=26*
CC(=O)CCc1ccc(OCCCCN2CCC(Cc3ccccc3)CC2)cc1,1,
COc1ccc(CNC(=O)CN(C)Cc2ccc(SC)cc2)cc1,-1,
O=C1NC(=NCc2ccccc2)S/C1=C\c1ccccc1,0,
O=C1CC(N2CCN(S(=O)(=O)c3ccccc3)CC2)C(=O)N1c1ccccc1 (configuration not stated),2,
COc1cc(C(=O)N2CCN(c3ccccc3O)CC2)ccc1OCC(=O)N1CCOCC1,2,
CC(=O)Nc1ccc(NC(=O)c2cccc3ccccc23)cc1,3,
Cc1cc(C)cc(N(CC(=O)NC2CCC(C)CC2)S(=O)(=O)c2ccc([N+](=O)[O-])cc2)c1 (configuration not stated),-1,
O=C(COc1ccccc1)Nc1c(Cl)ccc2nsnc12,-2,
CN1CC(=O)N2[C@@H](C[C@]3(c4c[nH]c5ccccc45)c4ccccc4N(S(=O)(=O)c4ccccc4)[C@H]23)C1=O,0,
O=C(C1CCCO1)N1CCN(C2=Nc3ccccc3Sc3ccccc32)CC1 (configuration not stated),-1,
COc1ccc2c(=O)c3c(=O)n(Cc4ccco4)c(-c4ccccc4)nc3oc2c1,0,
N#C/C(=C/c1ccccc1)C(=O)NCc1ccccc1,2,
CCOC(=O)N1CCN(C(=O)CSc2cc(C)nc3c(-c4ccccc4OC)c(C)nn23)CC1,13*,TbREL1 conf=2
CC(=O)N1CCN(c2ccc(C(N)=O)cc2[N+](=O)[O-])CC1,6,
Cc1onc(-c2ccccc2)c1C(=O)N(Cc1ccccn1)Cc1ccccn1,11*,TbREL1 conf=4
COc1ccccc1C=C1SC(=S)NC1=O,3,
COc1ccc(C=Nn2c(-c3ccc(F)cc3)n[nH]c2=S)c(OC)c1OC,-7,
CC(C)NC(=O)CCCn1cc([N+](=O)[O-])cn1,3,
CC(C)(C)C(=O)CSc1nnc(SCc2cccc3ccccc23)s1,5,
CC(=O)c1ccc2c(c1)OCCOCCOCCO2,2,
SMILES,TbREL1 primary,others
O=C(N/N=C/c1ccccn1)c1cccs1,12*,TbREL1 conf=6
O=C(NCCc1ccccc1F)c1cc2ccccn2n1,1,
COc1ccc(C(=O)c2c(C(F)(F)F)oc3c2C(=O)c2ccccc2C3=O)cc1OC,4,
O=C(C[n+]1cc(-c2ccc(F)cc2)n2c1CCC2)Nc1nc(-c2ccc(F)cc2)cs1,2,
Cc1ccc(-c2nnc(NC(=O)COc3ccc(F)cc3Cl)o2)cc1C,1,
CN(C)CCCN(C(=O)c1ccc(S(=O)(=O)N2CCc3ccccc32)cc1)c1nc2ccc(F)cc2s1,12*,TbREL1 conf=8
CC(=O)c1cnc(N(C)C)s1,0,
COc1ccc(-c2cc(-c3nnc(SCC(=O)Nc4ccc(OCc5ccccc5)cc4)n3N)[nH]n2)cc1,0,
CC(C)(C)NC(=O)Cn1c(=O)oc2ccc(Cl)cc21,59*,TbREL1 conf=5
COc1ccc(OCc2nn3c(-c4ccccc4)nnc3s2)cc1,0,
Cc1ccc(C(=O)C2COC(=O)C2)cc1 (configuration not stated),20*,TbREL1 conf=5
CC(C)(C)c1ccc(C(=O)Nc2cc(Cl)c(F)cc2C(=O)O)cc1,13*,TbREL1 conf=2
Cc1nn(-c2ccccc2)c2sc(C(=O)NCCc3ccc(Cl)cc3)cc12,4,
O=C(O)CCCNC(=O)Nc1ccccc1,1,
COc1cc(C(=O)N2CCN(S(=O)(=O)c3cc(C)ccc3C)CC2)ccc1OCC(=O)N1CCOCC1,7,
CCN(CC)CCCNC(=O)C1(N[C@@H](Cc2c[nH]c3ccccc23)C(=O)NCC(OC)OC)CCCCC1,-2,
CC(C)c1ccc(NC(=O)CSc2nnc(-c3ccco3)n2C)cc1,3,
CCc1ccccc1NC(=O)c1cc(C)nn1-c1ccccc1,0,
Cn1cccc1/C=C1\SC(=S)N(NC(=O)c2ccccc2)C1=O,4,
O=C(CN1C(=O)c2ccc([N+](=O)[O-])cc2C1=O)NCc1ccco1,12*,TbREL1 conf=2
O=C(CN1CCN(c2nc(-c3ccccc3)cs2)CC1)Nc1ccc(Cl)c(Cl)c1,0,
O=C(CSc1nnc(Cc2cccs2)n1-c1ccccc1)Nc1ccccc1-c1ccccc1,-5,
Cc1ccc(C(=O)N[C@@H](C)CN2C3=NC[C@H](C(C)C)N3C[C@H]2Cc2ccc(O)cc2)cc1Br,8,
COc1ccc(-n2c(SCC(=O)Nc3ccc(Oc4ccccc4)cc3)nnc2-c2ccco2)cc1,2,
Cc1ccc(OCCN2CCN(C)CC2)c([N+](=O)[O-])c1,12*,TbREL1 conf=6
SMILES,TbREL1 primary,others
O=C(CN1C(=O)c2ccccc2C1=O)Nc1cc([N+](=O)[O-])ccc1O,0,
CC(C)(C)c1ccc(S(=O)(=O)N2CCC(C(=O)NCc3cccs3)CC2)cc1,0,
O=c1c([N+](=O)[O-])c(Cl)c2ccccc2n1Cc1ccccc1,17*,TbREL1 conf=1
Nc1nc(Nc2cccc(Cl)c2)nc(NCCO)c1[N+](=O)[O-],6,
Nc1ncc(CCN2CCOCC2)c(-c2ccc(F)cc2)n1,15*,TbREL1 conf=2
COc1ccc2ccccc2c1C=Nn1c(-c2cc(-c3ccccc3)n[nH]2)n[nH]c1=S,-7,
O=C(CSc1nnc(-c2ccco2)n1-c1ccc(Cl)cc1)Nc1ccc(S(=O)(=O)Nc2nccs2)cc1,3,
COc1ccc(CN2CCC(CNC(=O)NC3CCC(C)CC3)CC2)cc1 (configuration not stated),4,
CCC[C@H]1[C@@H](NCC2CCCCC2)CC[C@@]23CCCN2C(=O)CCC[C@@H]13,2,
O=C(C1CCCN1S(=O)(=O)c1ccc(Br)s1)N1CCc2ccccc2C1 (configuration not stated),0,
Cc1ccc(C2(C)NC(=O)N(CC(=O)NCCC3=CCCCC3)C2=O)cc1 (configuration not stated),-1,
CCOC(=O)C(CC)n1cnc2c(nnn2-c2ccc(C)cc2)c1=O (configuration not stated),19*,TbREL1 conf=2
O=C(NC1CCCCC1)c1ccc([N+](=O)[O-])cc1,1,
COC(=O)c1ccccc1-c1c2ccc(=N)cc-2oc2cc(N)ccc12,-167,
Cc1ccc(S(=O)(=O)NC[C@H]2CN(S(=O)(=O)c3ccc(C)cc3)[C@@H](Cc3ccccc3)CO2)cc1,3,
CCC(=O)N(Cc1ccccc1)c1ccccc1C(=O)Nc1cc(OC)ccc1OC,-2,
